# Results taken from PubChem BioAssay (EPA / NIEHS).
# Activity calls are given as the source filed them. How the source made its calls: active means hit-call score of the fitted dose curve at least 0.9, where 1 is the maximum; inactive means score below 0.9.
# How the values were obtained:
# [1] = CEETOX_H295R_PROG: CeeTox H295R High-throughput Steroidogenesis Assay for Progesterone (PROG) (AID 2283442); conditions: actives raise or lower the signal;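 on AC50: human H295R adrenal cells primed with 10 µM forskolin before dosing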
# How it was run: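 H295R human adrenal cells were prestimulated with 10 uM forskolin for 48 h, then exposed to test chemical (0.1% DMSO final) for 48 h. Medium progesterone was MTBE-extracted and quantified by HPLC-MS/MS, with bidirectional fitting against DMSO.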
# [2] = read-out: Tumor necrosis factor receptor superfamily member 6 (Homo sapiens) (UniProt P25445); experiment: LTEA_HepaRG_FAS: Life Technologies and Expression Analysis (LTEA) Assay for Fas cell surface death receptor (FAS) using HepaRG (AID 2283447); conditions: mRNA level, 48 h; actives raise or lower the signal
# How it was run: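 Differentiated human HepaRG cells, pre-cultured 48 h, were exposed in duplicate for 48 h to 8-point half-log concentrations (top 100 uM, 0.5% DMSO) in serum-free induction medium; FAS mRNA measured by qRT-PCR, normalized to ACTB/GAPDH/POLR2A, bidirectional fit versus DMSO.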
# [3] = read-out: Cyclin D2 (CCND2), CCND2 (gene 894); experiment: LTEA_HepaRG_CCND2: Life Technologies and Expression Analysis (LTEA) Assay for Cyclin D2 (CCND2) using HepaRG (AID 2283449); conditions: mRNA level, 48 h; actives raise or lower the signal;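 further: CCND2 transcript measured by TaqMan qRT-PCR and normalised to three housekeeping genes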
# How it was run: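 Differentiated human HepaRG cells were exposed for 48 h in serum-free induction medium to eight half-log concentrations topping at 100 uM (0.5% DMSO vehicle). CCND2 mRNA was quantified by TaqMan qRT-PCR, normalised to ACTB, GAPDH and POLR2A, and fitted bidirectionally against DMSO.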
# [4] = read-out: Cyclin Dependent Kinase Inhibitor 1A (CDKN1A), CDKN1A (gene 1026); experiment: LTEA_HepaRG_CDKN1A: Life Technologies and Expression Analysis (LTEA) Assay for Cyclin Dependent Kinase Inhibitor 1A (CDKN1A) using HepaRG (AID 2283450); conditions: mRNA level, 48 h; actives raise or lower the signal
# How it was run: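 Differentiated human HepaRG cells, pre-cultured 48 h, were exposed in duplicate for 48 h in serum-free induction medium to eight half-log concentrations up to 100 uM (0.5% DMSO). CDKN1A mRNA was measured by qRT-PCR, normalized to ACTB/GAPDH/POLR2A, bidirectionally fitted versus DMSO.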
# [5] = read-out: Cyclin D1 (CCND1), CCND1 (gene 595); experiment: LTEA_HepaRG_CCND1: Life Technologies and Expression Analysis (LTEA) Assay for Cyclin D1 (CCND1) using HepaRG (AID 2283451); conditions: mRNA level, 48 h; actives raise or lower the signal;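 on AC50: TaqMan qRT-PCR transcript level normalised to ACTB GAPDH and POLR2A housekeeping genes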
# How it was run: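 Differentiated human HepaRG cells in serum-free induction medium were exposed 48 h to eight half-log concentrations up to 100 uM in 0.5% DMSO; mRNA quantified by TaqMan qRT-PCR, normalized to ACTB, GAPDH, POLR2A, fitted bidirectionally versus DMSO.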
# [6] = read-out: catalase (CAT), CAT (gene 847); experiment: LTEA_HepaRG_CAT: Life Technologies and Expression Analysis (LTEA) Assay for catalase (CAT) using HepaRG (AID 2283452); conditions: mRNA level, 48 h; actives raise or lower the signal
# How it was run: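 Differentiated HepaRG cells in serum-free induction medium were dosed 48 h in duplicate, eight half-log concentrations from 100 uM in 0.5% DMSO. Transcript measured by TaqMan qRT-PCR, normalised to ACTB/GAPDH/POLR2A, fitted bidirectionally against DMSO.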
# [7] = read-out: flavin-containing dimethylaniline monooxygenases 3 (FMO3), FMO3 (gene 2328); experiment: LTEA_HepaRG_FMO3: Life Technologies and Expression Analysis (LTEA) Assay for flavin-containing dimethylaniline monooxygenases 3 (FMO3) using HepaRG (AID 2283453); conditions: mRNA level, 48 h; actives raise or lower the signal
# How it was run: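 Differentiated HepaRG cells in serum-free induction medium, exposed 48 h in duplicate to 8 half-log concentrations up to 100 uM in 0.5% DMSO. FMO3 mRNA by qRT-PCR, normalized to ACTB, GAPDH, POLR2A; bidirectional fit vs DMSO.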
# [8] = read-out: CFLAR gene, CFLAR (gene 8837); experiment: LTEA_HepaRG_CFLAR: Life Technologies and Expression Analysis (LTEA) Assay for CFLAR gene using HepaRG (AID 2283455); conditions: mRNA level, 48 h; actives raise or lower the signal
# How it was run: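 HepaRG cells were plated for 48 h, switched to serum-free induction medium, then exposed in duplicate for 48 h to 8 concentrations (top 100 uM, half-log steps, 0.5% DMSO). CFLAR mRNA was measured by qRT-PCR, normalized to ACTB, GAPDH and POLR2A.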
# [9] = read-out: Forkhead box O1 (FOXO1), FOXO1 (gene 2308); experiment: LTEA_HepaRG_FOXO1: Life Technologies and Expression Analysis (LTEA) Assay for Forkhead box O1 (FOXO1) using HepaRG (AID 2283456); conditions: mRNA level, 48 h; actives raise or lower the signal
# How it was run: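 Differentiated human HepaRG cells in serum-free induction medium were exposed in duplicate for 48 h to eight half-log concentrations (top 100 uM, 0.5% DMSO). FOXO1 mRNA was measured by TaqMan qRT-PCR, normalised to ACTB, GAPDH and POLR2A, and fitted bidirectionally against DMSO.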
# [10] = read-out: growth arrest and DNA damage 45 (GADD45A), GADD45A (gene 1647); experiment: LTEA_HepaRG_GADD45A: Life Technologies and Expression Analysis (LTEA) Assay for growth arrest and DNA damage 45 (GADD45A) using HepaRG (AID 2283458); conditions: mRNA level, 48 h; actives raise or lower the signal
# How it was run: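 Cells plated and cultured 48 h, switched to serum-free induction medium, then dosed for 48 h (100 uM top, half-log dilutions, 0.5% DMSO). RNA was isolated and transcript measured by Fluidigm qRT-PCR.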
# [11] = read-out: Forkhead box O3 (FOXO3), FOXO3 (gene 2309); experiment: LTEA_HepaRG_FOXO3: Life Technologies and Expression Analysis (LTEA) Assay for Forkhead box O3 (FOXO3) using HepaRG (AID 2283459); conditions: mRNA level, 48 h; actives raise or lower the signal
# How it was run: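 Differentiated human HepaRG cells in serum-free induction medium were exposed in duplicate for 48 h to eight half-log concentrations up to 100 uM in 0.5% DMSO. FOXO3 mRNA was quantified by qRT-PCR, normalized to ACTB, GAPDH and POLR2A, with bidirectional fitting versus DMSO.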
# [12] = read-out: ABC Transporter (ABCB1), ABCB1 (gene 5243); experiment: LTEA_HepaRG_ABCB1: Life Technologies and Expression Analysis (LTEA) Assay for ABC Transporter (ABCB1) using HepaRG (AID 2283460); conditions: mRNA level, 48 h; actives raise or lower the signal
# How it was run: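 Differentiated human HepaRG cells, plated 48 h then switched to serum-free induction medium, were exposed in duplicate to eight half-log concentrations up to 100 uM in 0.5% DMSO for 48 h. ABCB1 mRNA was measured by TaqMan qRT-PCR, normalized to ACTB/GAPDH/POLR2A.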
# [13] = read-out: ABC Transporter (ABCC3), ABCC3 (gene 8714); experiment: LTEA_HepaRG_ABCC3: Life Technologies and Expression Analysis (LTEA) Assay for ABC Transporter (ABCC3) using HepaRG (AID 2283462); conditions: mRNA level, 48 h; actives raise or lower the signal
# How it was run: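 HepaRG cells in serum-free induction medium were exposed for 48 h in duplicate to 8-point half-log concentrations topping at 100 uM in 0.5% DMSO. ABCC3 mRNA was measured by qRT-PCR normalized to ACTB, GAPDH and POLR2A, with bidirectional fitting versus DMSO.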
# [14] = read-out: ABC Transporter (ABCB11), ABCB11 (gene 8647); experiment: LTEA_HepaRG_ABCB11: Life Technologies and Expression Analysis (LTEA) Assay for ABC Transporter (ABCB11) using HepaRG (AID 2283463); conditions: mRNA level, 48 h; actives raise or lower the signal
# How it was run: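 Differentiated human HepaRG cells were exposed for 48 h in serum-free induction medium to eight half-log concentrations up to 100 uM in 0.5% DMSO. ABCB11 mRNA was quantified by qRT-PCR, normalized to ACTB, GAPDH and POLR2A, and fitted bidirectionally versus DMSO.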
# [15] = read-out: ABC Transporter (ABCC2), ABCC2 (gene 1244); experiment: LTEA_HepaRG_ABCC2: Life Technologies and Expression Analysis (LTEA) Assay for ABC Transporter (ABCC2) using HepaRG (AID 2283464); conditions: mRNA level, 48 h; actives raise or lower the signal
# How it was run: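 HepaRG cells were plated 48 h, switched to serum-free induction medium, then exposed in duplicate for 48 h to 8 concentrations (top 100 uM, half-log steps, 0.5% DMSO). ABCC2 mRNA was measured by qRT-PCR normalized to ACTB/GAPDH/POLR2A; bidirectional fitting versus DMSO.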
# [16] = read-out: Broad substrate specificity ATP-binding cassette transporter ABCG2 (Homo sapiens) (UniProt Q9UNQ0); experiment: LTEA_HepaRG_ABCG2: Life Technologies and Expression Analysis (LTEA) Assay for ABC Transporter (ABCG2) using HepaRG (AID 2283465); conditions: mRNA level, 48 h; actives raise or lower the signal
# How it was run: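 Differentiated HepaRG cells in serum-free induction medium were exposed for 48 h, in duplicate, to eight half-log concentrations up to 100 uM in 0.5% DMSO. ABCG2 mRNA was measured by TaqMan qRT-PCR, normalized to ACTB, GAPDH and POLR2A, and fitted bidirectionally versus DMSO.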
# [17] = read-out: Fatty acid synthase (Homo sapiens) (UniProt P49327); experiment: LTEA_HepaRG_FASN: Life Technologies and Expression Analysis (LTEA) Assay for Fatty Acid Synthase (FASN) using HepaRG (AID 2283448); conditions: mRNA level, 48 h; actives raise or lower the signal
# How it was run: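 FASN expression changes, up or down relative to 0.5% DMSO, were measured by qRT-PCR in human HepaRG cells after 48 h treatment with chemicals at eight concentrations (half-log steps from 100 uM).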
# [18] = read-out: Cytochrome P450 (CYP1A1), CYP1A1 (gene 1543); experiment: LTEA_HepaRG_CYP1A1: Life Technologies and Expression Analysis (LTEA) Assay for Cytochrome P450 (CYP1A1) using HepaRG (AID 2283454); conditions: mRNA level, 48 h; actives raise or lower the signal
# How it was run: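 Differentiated HepaRG cells in serum-free induction medium were exposed in duplicate for 48 h to eight half-log concentrations up to 100 uM in 0.5% DMSO. CYP1A1 mRNA was quantified by TaqMan qRT-PCR, normalized to ACTB, GAPDH and POLR2A.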
# [19] = CEETOX_H295R_TESTO: CeeTox H295R High-throughput Steroidogenesis Assay for Testosterone (TESTO) (AID 2283457); conditions: actives raise or lower the signal;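 on AC50: cells exposed to chemicals for 48 h before medium collection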
# How it was run: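 H295R human adrenal cells in DMEM/F12 with ITS+ and Nu-Serum, exposed to chemicals for 48 h. Testosterone in medium measured by MTBE extraction, reverse-phase HPLC-MS/MS; bidirectional fit versus DMSO baseline. MTT viability checked in same wells.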
# [20] = read-out: growth arrest and DNA damage 45 (GADD45B), GADD45B (gene 4616); experiment: LTEA_HepaRG_GADD45B: Life Technologies and Expression Analysis (LTEA) Assay for growth arrest and DNA damage 45 (GADD45B) using HepaRG (AID 2283461); conditions: mRNA level, 48 h; actives raise or lower the signal
# How it was run: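 Differentiated HepaRG cells, plated 48 h then switched to serum-free induction medium, were exposed 48 h in duplicate to eight half-log concentrations from 100 uM in 0.5% DMSO; mRNA quantified by qRT-PCR, normalized to ACTB/GAPDH/POLR2A, bidirectional fit versus DMSO.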
# Broad substrate specificity ATP-binding cassette transporter ABCG2 (Homo sapiens), sequence (Q9UNQ0 whole entry, looked up): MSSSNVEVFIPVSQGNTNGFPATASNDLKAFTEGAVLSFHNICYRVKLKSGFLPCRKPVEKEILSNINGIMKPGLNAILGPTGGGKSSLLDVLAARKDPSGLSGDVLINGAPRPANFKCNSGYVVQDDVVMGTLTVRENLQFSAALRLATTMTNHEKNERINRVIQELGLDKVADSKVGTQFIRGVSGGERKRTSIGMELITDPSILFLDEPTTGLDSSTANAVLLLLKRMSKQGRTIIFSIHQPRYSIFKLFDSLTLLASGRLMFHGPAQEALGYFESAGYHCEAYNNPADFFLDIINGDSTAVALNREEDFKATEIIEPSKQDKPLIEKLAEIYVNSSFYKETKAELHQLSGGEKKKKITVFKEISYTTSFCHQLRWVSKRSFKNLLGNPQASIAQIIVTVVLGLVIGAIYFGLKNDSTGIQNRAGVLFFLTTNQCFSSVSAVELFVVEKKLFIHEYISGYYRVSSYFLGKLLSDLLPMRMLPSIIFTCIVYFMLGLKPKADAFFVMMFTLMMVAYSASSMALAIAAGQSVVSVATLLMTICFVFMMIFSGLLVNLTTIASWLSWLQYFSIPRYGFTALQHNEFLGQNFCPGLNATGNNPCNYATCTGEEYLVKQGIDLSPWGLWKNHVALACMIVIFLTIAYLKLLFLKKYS
# Fatty acid synthase (Homo sapiens), sequence (P49327 whole entry, looked up): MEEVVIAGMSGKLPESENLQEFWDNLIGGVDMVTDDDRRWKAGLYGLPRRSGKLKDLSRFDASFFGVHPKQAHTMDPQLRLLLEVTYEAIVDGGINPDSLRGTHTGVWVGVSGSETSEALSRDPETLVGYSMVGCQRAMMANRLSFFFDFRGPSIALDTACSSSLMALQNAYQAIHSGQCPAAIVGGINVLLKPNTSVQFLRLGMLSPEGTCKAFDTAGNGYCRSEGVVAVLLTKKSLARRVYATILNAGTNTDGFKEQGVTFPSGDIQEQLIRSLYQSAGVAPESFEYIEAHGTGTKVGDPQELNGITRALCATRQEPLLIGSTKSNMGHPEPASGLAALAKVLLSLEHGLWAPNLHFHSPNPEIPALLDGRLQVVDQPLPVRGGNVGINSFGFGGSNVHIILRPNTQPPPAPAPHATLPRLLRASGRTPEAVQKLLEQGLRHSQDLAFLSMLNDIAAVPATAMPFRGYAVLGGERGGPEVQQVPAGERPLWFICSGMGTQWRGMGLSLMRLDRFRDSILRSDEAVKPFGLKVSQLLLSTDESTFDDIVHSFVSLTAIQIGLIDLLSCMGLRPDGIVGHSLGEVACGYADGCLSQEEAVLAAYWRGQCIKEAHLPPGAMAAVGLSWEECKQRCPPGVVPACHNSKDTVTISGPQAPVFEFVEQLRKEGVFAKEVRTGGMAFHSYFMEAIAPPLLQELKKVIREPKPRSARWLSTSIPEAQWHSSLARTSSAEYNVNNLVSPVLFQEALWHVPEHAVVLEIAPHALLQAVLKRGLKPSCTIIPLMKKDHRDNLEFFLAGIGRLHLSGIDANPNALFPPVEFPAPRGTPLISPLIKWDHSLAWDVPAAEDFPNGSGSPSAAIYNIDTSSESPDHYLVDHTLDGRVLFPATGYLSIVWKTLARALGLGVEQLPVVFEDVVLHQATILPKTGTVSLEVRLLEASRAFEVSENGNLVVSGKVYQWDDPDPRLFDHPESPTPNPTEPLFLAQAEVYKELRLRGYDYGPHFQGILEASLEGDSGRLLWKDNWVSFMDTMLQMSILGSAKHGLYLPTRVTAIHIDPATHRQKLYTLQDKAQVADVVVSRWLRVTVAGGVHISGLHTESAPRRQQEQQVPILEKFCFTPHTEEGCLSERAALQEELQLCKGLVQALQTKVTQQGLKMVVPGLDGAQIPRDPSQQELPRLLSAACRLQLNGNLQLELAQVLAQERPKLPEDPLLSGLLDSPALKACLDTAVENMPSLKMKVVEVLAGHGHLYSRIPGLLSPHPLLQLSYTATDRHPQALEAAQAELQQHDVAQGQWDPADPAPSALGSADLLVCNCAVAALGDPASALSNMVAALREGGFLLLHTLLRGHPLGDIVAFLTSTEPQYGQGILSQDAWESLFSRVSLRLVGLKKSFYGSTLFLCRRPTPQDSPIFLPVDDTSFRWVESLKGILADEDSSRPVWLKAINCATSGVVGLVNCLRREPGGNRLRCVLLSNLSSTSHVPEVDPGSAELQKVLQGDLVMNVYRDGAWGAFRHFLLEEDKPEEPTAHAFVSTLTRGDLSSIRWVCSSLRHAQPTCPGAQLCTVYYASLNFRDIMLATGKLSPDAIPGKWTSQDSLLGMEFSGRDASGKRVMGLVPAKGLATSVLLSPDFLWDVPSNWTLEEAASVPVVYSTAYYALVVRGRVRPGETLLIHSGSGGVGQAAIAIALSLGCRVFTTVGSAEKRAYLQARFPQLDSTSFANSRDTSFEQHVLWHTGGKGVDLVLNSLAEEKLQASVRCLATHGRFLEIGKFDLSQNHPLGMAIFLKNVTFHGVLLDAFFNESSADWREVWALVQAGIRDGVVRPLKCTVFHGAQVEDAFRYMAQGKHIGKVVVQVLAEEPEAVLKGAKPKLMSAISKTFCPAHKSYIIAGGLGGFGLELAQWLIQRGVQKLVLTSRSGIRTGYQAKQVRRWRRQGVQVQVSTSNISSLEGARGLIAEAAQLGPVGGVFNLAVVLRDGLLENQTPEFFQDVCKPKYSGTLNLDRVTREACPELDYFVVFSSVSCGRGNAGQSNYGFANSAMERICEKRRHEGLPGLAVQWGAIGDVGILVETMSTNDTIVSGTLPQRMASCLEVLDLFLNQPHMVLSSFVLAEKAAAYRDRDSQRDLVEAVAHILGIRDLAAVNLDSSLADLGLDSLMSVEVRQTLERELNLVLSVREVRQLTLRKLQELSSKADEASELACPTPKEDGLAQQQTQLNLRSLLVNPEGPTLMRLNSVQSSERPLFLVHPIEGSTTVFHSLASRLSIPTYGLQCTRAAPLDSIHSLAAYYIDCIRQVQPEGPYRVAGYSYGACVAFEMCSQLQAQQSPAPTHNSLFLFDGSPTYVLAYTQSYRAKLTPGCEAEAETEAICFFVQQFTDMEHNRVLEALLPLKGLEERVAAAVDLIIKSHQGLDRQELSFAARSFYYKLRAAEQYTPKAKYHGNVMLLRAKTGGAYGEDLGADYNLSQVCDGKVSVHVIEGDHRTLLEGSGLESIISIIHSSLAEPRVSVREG
smiles,measurement,setting,value
CCOP(=S)(OCC)Oc1ccc([N+](=O)[O-])cc1,AC50,[1],0.444 µM (active)
same,outcome,[2],inactive
same,outcome,[3],inactive
same,outcome,[4],inactive
same,outcome,[5],inactive
same,outcome,[6],inactive
same,outcome,[7],inactive
same,outcome,[8],inactive
same,outcome,[9],inactive
same,outcome,[10],inactive
same,outcome,[11],inactive
same,outcome,[12],inactive
same,outcome,[13],inactive
same,outcome,[14],inactive
same,outcome,[15],inactive
same,outcome,[16],inactive
CCCSP(=O)(OCC)SCCC,outcome,[1],inactive
same,outcome,[2],inactive
same,outcome,[17],inactive
same,outcome,[3],inactive
same,outcome,[4],inactive
same,outcome,[5],inactive
same,outcome,[6],inactive
same,outcome,[7],inactive
same,AC50,[18],40.8 µM (active)
same,outcome,[8],inactive
same,outcome,[9],inactive
same,outcome,[19],inactive
same,outcome,[10],inactive
same,outcome,[11],inactive
same,outcome,[12],inactive
same,outcome,[13],inactive
same,outcome,[14],inactive
same,AC50,[15],20.3 µM (active)
same,outcome,[16],inactive
CCOP(=S)(OCC)Oc1ccc2c(C)c(Cl)c(=O)oc2c1,AC50,[1],2.59 µM (active)
same,outcome,[2],inactive
same,outcome,[17],inactive
same,outcome,[3],inactive
same,outcome,[4],inactive
same,outcome,[5],inactive
same,outcome,[6],inactive
same,AC50,[7],81.1 µM (active)
same,AC50,[18],6.37 µM (active)
same,outcome,[8],inactive
same,outcome,[9],inactive
same,outcome,[10],inactive
same,outcome,[11],inactive
same,AC50,[12],12.9 µM (active)
same,outcome,[20],inactive
same,outcome,[13],inactive
same,outcome,[14],inactive
same,outcome,[15],inactive
same,AC50,[16],13.3 µM (active)
CN(C)NC(=O)CCC(=O)O,outcome,[1],inactive
same,outcome,[2],inactive
same,outcome,[17],inactive
same,outcome,[3],inactive
same,outcome,[4],inactive
same,outcome,[5],inactive
same,outcome,[6],inactive
same,outcome,[7],inactive
same,outcome,[8],inactive
same,outcome,[9],inactive
same,outcome,[10],inactive
same,outcome,[11],inactive
same,outcome,[12],inactive
same,outcome,[20],inactive
same,outcome,[14],inactive
same,outcome,[15],inactive
same,outcome,[16],inactive
CCC(=O)Nc1ccc(Cl)c(Cl)c1,outcome,[2],inactive
same,AC50,[17],30.8 µM (active)
same,outcome,[4],inactive
same,AC50,[5],50 µM (active)
same,outcome,[6],inactive
same,outcome,[7],inactive
same,outcome,[8],inactive
same,outcome,[9],inactive
same,AC50,[19],2.93 µM (active)
same,outcome,[10],inactive
same,outcome,[11],inactive
same,outcome,[12],inactive
same,outcome,[14],inactive
same,AC50,[15],50 µM (active)
same,outcome,[16],inactive
